Experimental data from PubChem BioAssay (NCI).
About 83,000 compounds went through this panel and 20% of them were active in at least one assay; those are over-represented in the sample as a whole.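 Note: values are percent growth. 100 is the growth of untreated cells, values between 100 and 0 indicate rising inhibition; between -100 and 0 indicates cell death.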 A number with no mark means an inactive call. Calls of active or inactive are those of the source. How the source made its calls: active means growth percent below 10; inactive means the rest.

Legend:
Assay in all cases: NCI-60 one-dose screen, 48 h (100 = growth as untreated, 0 = no growth, -100 = all killed)
Settings in all cases: 10 µM unless noted
HT29 colon = tested on: HT29 colon
SNB-75 CNS = tested on: SNB-75 CNS
SNB-19 CNS = tested on: SNB-19 CNS
U251 CNS = tested on: U251 CNS
PC-3 prostate = tested on: PC-3 prostate
SK-MEL-5 melanoma = tested on: SK-MEL-5 melanoma
UACC-62 melanoma = tested on: UACC-62 melanoma
LOX IMVI melanoma = tested on: LOX IMVI melanoma
SK-MEL-28 melanoma = tested on: SK-MEL-28 melanoma
SK-MEL-2 melanoma = tested on: SK-MEL-2 melanoma
EKVX NSCLC = tested on: EKVX NSCLC
SN12C renal = tested on: SN12C renal
UO-31 renal = tested on: UO-31 renal
TK-10 renal = tested on: TK-10 renal
ACHN renal = tested on: ACHN renal
CAKI-1 renal = tested on: CAKI-1 renal
A498 renal = tested on: A498 renal
CCRF-CEM leukemia = tested on: CCRF-CEM leukemia
MOLT-4 leukemia = tested on: MOLT-4 leukemia
SR leukemia = tested on: SR leukemia

SMILES | growth (HT29 colon) | growth (SNB-75 CNS) | growth (SNB-19 CNS) [%] | growth (U251 CNS) | growth (PC-3 prostate) | growth (SK-MEL-5 melanoma) | growth (UACC-62 melanoma) | growth (LOX IMVI melanoma) | growth (SK-MEL-28 melanoma) | growth (SK-MEL-2 melanoma) | growth (EKVX NSCLC) [%] | growth (SN12C renal) [%] | growth (UO-31 renal) | growth (TK-10 renal) | growth (ACHN renal) [%] | growth (CAKI-1 renal) | growth (A498 renal) | growth (CCRF-CEM leukemia) | growth (MOLT-4 leukemia) | growth (SR leukemia)
O=C1Cc2cc(CCn3cncn3)c(Cl)cc2N1 | 97.1% | 63.6% | 74.4 | 73.4% | 86.4% | 40.1% | 68.2% | 81% | 67.2% | 71.3% | 29.5 | 55.8 | 66% | 122% | 74.6 | 60% | 47.1% |  |  | 
Cn1cc(-c2csc(-c3c[nH]c4ncccc34)n2)c2cc(F)cnc21 | 90.6% | 66.2% | 89 | 83.3% | 69.1% | 61.4% | 64.7% | 64.3% | 96.2% | 89.7% | 51.9 | 78.1 | 55.6% | 54.3% | 53.3 | 45.1% | 70.4% | 66.1% | 80.5% | 
O=C(O)C(=O)O | 109% | 67.4% | 91.7 | 90% | 110% | 99.5% | 98.7% | 92.9% | 99.5% | 88.3% | 103 | 106 | 100% | 93.3% | 91.9 | 99.2% | 92.9% | 102% | 138% | 136%
Cn1cc(-c2nc(-c3c[nH]c4ncc(F)cc34)cs2)c2cccnc21 | 112% | 101% | 108 | 98.6% | 104% | 97.9% | 89.1% | 98% | 111% | 120% | 84.3 | 101 | 100% | 124% | 93.7 | 92.5% | 109% | 102% | 101% | 
CC1CC(C)/C(=N/NC(N)=O)C(C(O)CC2CCC(=O)NC2=O)C1 (stereo not given) | 35.8% | 57.7% | 31.4 | 35.1% | 40.6% | 31.7% | 46.3% | 27.3% | 37% | 33.8% | 33.6 | 18.9 | 15.9% | 53.9% |  | 35.5% | 71.1% | 15.6% | 23% | 48.5%
Cc1nn(-c2ccccc2)c2nc3c(nc12)C(=O)CCC3 | 99% | 98.2% | 104 | 102% | 90% | 88.3% | 86.3% | 90.3% | 114% | 90% | 93.8 |  | 66.4% | 104% | 95.5 | 101% | 81.7% |  |  | 
C=C(C)[C@H]1CC/C(C)=C/CC[C@]2(C)O[C@H]2CC/C(C=O)=C\C1O (stereo not given in full) | 98.2% | 106% | 112 | 103% | 122% | 94.8% | 106% | 98.1% | 115% | 1410% | 103 | 101 | 58.1% | 106% | 99 |  | 143% | 137% | 142% | 120%
CCCCCCCC/C=C/CCCCCCCC1=NC(C)(C)CN1CC(C)O (stereo not given) | -64.8% (active) | 32% | 72.3 | -17% (active) | 42% | 53.3% | 3.95% (active) | -99.4% (active) | 53.2% | 33% | 71.2 |  | -73.9% (active) | 82.8% | 28 | 62% | 76.9% | -37.9% (active) |  | 
Clc1cccc(Cc2cn3cc(-c4ccccc4)nc3s2)c1 | 53.4% | 73.8% | 65.8 | 67.7% | 51.8% | 2.66% (active) | 23.3% | 23.5% | 48.8% | 72% |  | 68.2 | 49.7% | 69.2% | 27.9 | 47.8% | 84.9% | 63.4% | 64.1% | 
COc1ccc(C(=O)C(C)Br)cc1OC (stereo not given) | 37.7% | 85.8% | 95.7 | 78.7% | 98.6% | 92.1% | 86.3% | 79.2% | 112% | 86% | 98.4 | 72.9 | 71.8% | 101% | 80.3 | 60.1% |  | 26.7% | 71.3% | 18.6%
C[N+]1(CCc2ccccc2)CCC(CCC2CC[N+](C)(CCc3ccccc3)CC2)CC1 (stereo not given) | 94% | 83.9% | 98.1 | 87.9% | 101% | 100% | 85.7% | 102% | 111% | 119% | 97.2 | 88.5 | 72.7% | 96.9% | 101 | 96.6% |  | 127% | 123% | 120%
O=C(c1ccccc1)c1ccccc1Cl | 92.9% | 88.8% | 97.1 | 99% | 96.1% | 105% | 99.6% | 107% | 103% | 100% | 101 | 101 | 86.7% |  | 112 | 109% |  | 86.3% | 94.2% | 94.5%
Cc1c(C(N)=O)sc2c1c(=O)n(Cc1ccccc1)c1nnc(SCC(=O)Nc3ccc(Cl)cc3)n21 | 37.1% | -52% (active) | 58 | 20.2% | 38.1% | 51.8% | 57.6% | 41.8% | 17.3% | 0.559% (active) | 50.2 |  | 75.5% | -22.9% (active) | 32.7 | 77% | 40.1% |  |  | 
Cc1nc(N)[nH]c(=O)c1C | 107% | 99.4% | 95.4 | 95.4% | 117% | 108% | 91.1% | 102% | 120% | -10.2% (active) | 100 | 87.4 | 107% | 137% | 111 |  |  | 94.7% | 150% | 92.2%
CN(C)c1ccc2c(c1)/C(=N/O)c1ccccc1-2 | 81.4% | 76.8% | 79.6 | 48.9% | 72.3% | 90.7% | 64.7% | 59.4% | 75.7% | 111% | 67.7 | 95.4 | 64.5% | 123% | 87.5 | 46.6% |  | 83.8% | 81.2% | 47.1%
CCC(CC)NCCCCCNc1cc(OC)cc2cccnc12 | 77.3% | 73.4% | 91.1 | 86.5% | 97.3% | 95.4% | 94.4% | 86.3% | 108% | 79.8% | 104 |  | 71.2% |  | 94.8 | 97.2% | 72.7% | 114% | 98.1% | 109%
CCN(CC)CCOc1ccc(C2=C(c3ccccc3)CCc3cc(OC)ccc32)cc1 | -50% (active) | 44.2% | 53.8 | 22.2% | 7.49% (active) | -68% (active) | -60.2% (active) | -59.6% (active) | -96.2% (active) | -83.1% (active) | 54.4 | 52.3 | -76.7% (active) |  | 50.5 | -26.1% (active) | -4.36% (active) | -37.8% (active) | -49.7% (active) | -42.1% (active)
